Measured values published in PubChem BioAssay (EPA / NIEHS).
Results filed as inconclusive are left out. Activity calls are given as the source filed them. The calls were made as follows, unless noted: active = hit-call score of the fitted dose curve at least 0.9, where 1 is the maximum; inactive = score below 0.9.

Tests used:
[1] = CCTE_Shafer_MEA_dev_bursting_electrodes_number: CCTE's Neural Network Formation Assay for Number of Bursting Electrodes, Shafer Lab (AID 2284043; active = hit-call score of the fitted dose curve at least 0.9, where 1 is the maximum)
How it was run: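 Rat cortical primary neurons, 48-well MEA, 16 electrodes/well; dosing DIV 0–12, re-dosed with full media change DIV 5, 9. Recordings DIV 5/7/9/12, AxIS adaptive spike detector; bursting electrode = ≥1 burst/2 min. AUC across days; loss of signal vs DMSO.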

[2] = CCTE_Shafer_MEA_dev_per_burst_interspike_interval: CCTE's Neural Network Formation Assay for Burst Interspike Interval, Shafer Lab (AID 2284044);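 also: mean spike spacing inside bursts as AUC over recordings on days 5 7 9 12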
How it was run: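 Primary rat cortical neurons on 48-well MEA plates, exposed from day 0 through day 12, treatment renewed at DIV 5 and 9. Within-burst interspike interval recorded days 5, 7, 9, 12, well-averaged, summarised as AUC; negative fit versus DMSO.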

[3] = CCTE_Shafer_MEA_dev_burst_duration_mean: CCTE's Neural Network Formation Assay for Mean Burst Duration, Shafer Lab (AID 2284045)
How it was run: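 Rat cortical cultures, 1.5 x 10^5 cells/well with laminin drop; continuous dosing days 0–12, media plus treatment refreshed DIV 5, 9. AxIS adaptive spike detection; mean single-electrode burst duration, AUC over four recordings, negative direction vs DMSO.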

[4] = CCTE_Shafer_MEA_dev_interburst_interval_mean: CCTE's Neural Network Formation Assay for Mean Interburst Interval, Shafer Lab (AID 2284046);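 also: well-mean interburst interval of bursting electrodes as AUC over four recording days; curve fitted for decrease in interburst interval relative to DMSO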
How it was run: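 Rat cortical neurons, 1.5 x 10^5 cells/well, 48-well MEA; compound from day 0 through DIV 12, media and treatment renewed DIV 5/9. Recordings DIV 5, 7, 9, 12; well-mean interburst interval → trapezoidal AUC, loss direction vs DMSO.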

[5] = CCTE_Shafer_MEA_dev_inter_network_spike_interval_mean: CCTE's Neural Network Formation Assay for Mean Inter-network Spike Interval, Shafer Lab (AID 2284047)
How it was run: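 Primary rat cortical neurons on PEI-coated 48-well MEAs (16 electrodes/well) were exposed from plating day 0 to DIV 12, with dosing renewed at DIV 5 and 9. Recordings at DIV 5, 7, 9, 12 were collapsed by trapezoidal AUC, loss-of-signal fit vs DMSO.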

[6] = CCTE_Shafer_MEA_dev_network_spike_number: CCTE's Neural Network Formation Assay for Number of Network Spikes, Shafer Lab (AID 2284048);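 also: synchronized bursts across electrodes counted on days 5 7 9 12 and integrated as AUC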
How it was run: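 Rat cortical primary cultures on 48-well MEA (16 electrodes/well); continuous exposure DIV 0–12, full medium and treatment exchange DIV 5, 9. Readout: network spike count, AxIS adaptive detection, recordings DIV 5/7/9/12 collapsed to AUC; loss-of-signal fit, DMSO baseline.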

[7] = CCTE_Shafer_MEA_dev_network_spike_peak: CCTE's Neural Network Formation Assay for Mean Number of Electrodes in Network Spike, Shafer Lab (AID 2284049)
How it was run: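 Network-spike peak electrode count from recordings on days 5, 7, 9 and 12 was combined as trapezoidal area under the curve. Rat cortical cultures were treated continuously from plating, with compound renewed at each feed (DIV 5, 9); fits versus DMSO.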

[8] = CCTE_Shafer_MEA_dev_spike_duration_mean: CCTE's Neural Network Formation Assay for Mean Spike Duration, Shafer Lab (AID 2284051);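 also: mean network spike duration pooled as area under curve over DIV 5 to 12 recordings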
How it was run: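 Rat cortical primary cultures, 48-well MEA (16 electrodes/well); compound from plating, renewed DIV 5, 9. Network spike duration (AxIS adaptive detector) recorded DIV 5/7/9/12, combined as trapezoidal AUC; loss direction vs DMSO.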

[9] = CCTE_Shafer_MEA_dev_network_spike_duration_std: CCTE's Neural Network Formation Assay for Standard Deviation of Network Spike Duration, Shafer Lab (AID 2284052);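 also: area under curve of spike duration SD across recording days 5 to 12; hits are decreases in network spike duration SD versus DMSO vehicle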
How it was run: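 Rat cortical cultures, 1.5 x 10^5 cells/well, exposed continuously from plating to DIV 12 with media/compound renewal at DIV 5, 9. Spontaneous activity recorded DIV 5/7/9/12, AxIS adaptive spike detector; AUC across days; negative direction vs DMSO.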

[10] = CCTE_Shafer_MEA_dev_per_network_spike_spike_number_mean: CCTE's Neural Network Formation Assay for Mean Number of Spikes in a Network Spike, Shafer Lab (AID 2284053)
How it was run: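 Rat cortical primary cultures on 48-well MEA; compound from day 0, re-dosed with full media change DIV 5, 9. Recorded DIV 5, 7, 9, 12; spikes in 0.05 s window at network-spike peak ÷ total network spikes; AUC; loss vs DMSO.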

[11] = CCTE_Shafer_MEA_dev_per_network_spike_spike_percent: CCTE's Neural Network Formation Assay for Percent of Spikes in a Network Spike, Shafer Lab (AID 2284054)
How it was run: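 Read-out: percent of spikes falling in a 0.05 s window at network-spike peak, from spontaneous MEA recordings on days 5, 7, 9 and 12; trapezoidal AUC; loss of signal versus DMSO. Rat cortical cultures, compound present throughout.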

[12] = CCTE_Shafer_MEA_dev_LDH: CCTE's Lactate Dehydrogenase Assay for Cytotoxicity in the Neural Network Formation Assay, Shafer Lab (AID 2284068; active = hit-call score of the fitted dose curve at least 0.9, where 1 is the maximum;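 also: exposure for twelve days from plating with re-dosing on DIV 5 and 9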)
How it was run: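 Rat cortical primary neurons, MEA culture; dosing day 0–12, full medium plus compound exchange DIV 5, 9. Read-out: LDH enzyme activity, spectrophotometric. DMSO = negative control/baseline; signal loss → cytotoxicity.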

[13] = CCTE_Shafer_MEA_dev_AB: CCTE's Alamar Blue Assay for Cytotoxicity in the Neural Network Formation Assay, Shafer Lab (AID 2284083; active = hit-call score of the fitted dose curve at least 0.9, where 1 is the maximum;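 also: resazurin reduction fluorescence as viability of cultured neurons; twelve days of exposure from plating with re-dosing on DIV 5 and 9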)
How it was run: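 Rat cortical primary cultures, 1.5 x 10^5 cells/well on MEA; continuous compound exposure over 12 days of network development, re-dosed with full medium change DIV 5 and 9. Alamar Blue fluorescence; loss of signal = cytotoxicity vs DMSO baseline.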

[14] = CCTE_Shafer_MEA_dev_mutual_information_norm: CCTE's Neural Network Formation Assay for Mutual Information Normalization, Shafer Lab (AID 2284091)
How it was run: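 Neurons from rat cortex were seeded at 1.5 x 10^5 cells/well onto PEI-coated MEAs in a laminin drop, then exposed to compound from day 0 for twelve days. Network recordings on four days gave mutual information, summarised by AUC relative to DMSO.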

[15] = CCTE_Shafer_MEA_dev_correlation_coefficient_mean: CCTE's Neural Network Formation Assay for Mean Correlation Coefficient, Shafer Lab (AID 2284093)
How it was run: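 Rat cortical cultures, 1.5 x 10^5 cells/well, dosed from day 0 for 12 days. Spontaneous spikes recorded DIV 5/7/9/12; electrode-pair correlation coefficients averaged, AUC taken. Fit in loss direction vs DMSO.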

[16] = TAMU_PeakParms_SingleDonor1434_Chronotropy: Texas A&M University (TAMU) 1.5-hr Human Induced Pluripotent Stem Cell (iPSC)-derived Cardiomyocytes Calcium (Ca+2) Flux Assay for Cardiotoxicity: Chronotropy (changes in peak frequency) (AID 2284217); conditions: actives raise or lower the signal
How it was run: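 iPSC-CMs, donor 1434; 4 conc (0.2–100 uM), 0.5% v/v DMSO, 90 min, 37C/5% CO2; Ca2+ flux fluorescence → peak.freq.avg; peak.freq.avg = 0 dropped; bidirectional fit vs DMSO; EC05 POD.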

[17] = TAMU_HCS_1.5hr_SingleDonor1434_Cytotoxicity: Cytotoxicity Assessment using High-content Screening (HCS) Fluorescent Imaging for the Texas A&M University (TAMU) 1.5-hr Human Induced Pluripotent Stem Cell (iPSC)-derived Cardiotoxicity Assay (AID 2284234; active = hit-call score of the fitted dose curve at least 0.9, where 1 is the maximum)
How it was run: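 Nuclear counts from Hoechst 33342 imaging define cytotoxicity here, with EC10 (10% cell-count loss relative to DMSO) as point of departure. iPSC cardiomyocytes received 0.2-100 uM test chemical in 0.5% DMSO for 1.5 h at 37 C.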

[18] = TAMU_PeakParms_SingleDonor1434_Asystole: Texas A&M University (TAMU) 1.5-hr Human Induced Pluripotent Stem Cell (iPSC)-derived Cardiomyocytes Calcium (Ca+2) Flux Assay for Cardiotoxicity: Asystole (quiescence of beating) (AID 2284328; active = hit-call score of the fitted dose curve at least 0.9, where 1 is the maximum)
How it was run: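 Donor 1434 iPSC-cardiomyocytes exposed 90 min at 37C, 5% CO2, to 0.2, 1, 10 and 100 uM in 0.5% DMSO. Ca2+ dye fluorescence gave average peak frequency; POD is EC95, a 95% beat-rate drop versus controls.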

Measured: AC50

c1ccc2cc3c(cc2c1)-c1cccc2cccc-3c12
inactive: [1] | [2] | [3] | [4] | [5] | [6] | [7] | [8] | [9] | [10] | [11] | [12] | [13] | [14] | [15] | [17] | [18]
active: [16] 9.92 µM
